Our source for the AC50 and activity, negative = inhibition values is PubChem BioAssay AID1851 (National Center for Advancing Translational Sciences (NCATS), 2009).

One may read the AC50 as the midpoint of the concentration-response curve, whichever way the signal moves.

“And” between values parts separate entries of the source, which are not always exact repeats. Identical values can stand only once. The whole screen tested about 16,000 compounds, of which about 4,000 (25%) were called active. Not shown: some 26% with an inconclusive outcome. Calls follow the shape of the dose curve; as a rule, active = well fitted curve in the direction sought with a large enough effect; inconclusive = small, poorly fitted or top-dose-only effect, or effect the other way; inactive = no such curve, though single readings can be large or run the other way. The list is a sample of the results. Some compounds were tested as several samples or in several runs, with calls that do not always agree.
% is scaled to controls: 0 for no effect and ±100 for the full control effect.

The target in this assay is Cytochrome P450 2C9 (Homo sapiens) (UniProt P11712). The experiment in a line: Cytochrome panel assay with activity outcomes. The following applies: recombinant CYP, pro-luciferin dealkylation, luminescence, p450-cyp2c9; series mostly up to 57.1 µM.
Sequence of Cytochrome P450 2C9 (Homo sapiens) (P11712 whole entry, looked up): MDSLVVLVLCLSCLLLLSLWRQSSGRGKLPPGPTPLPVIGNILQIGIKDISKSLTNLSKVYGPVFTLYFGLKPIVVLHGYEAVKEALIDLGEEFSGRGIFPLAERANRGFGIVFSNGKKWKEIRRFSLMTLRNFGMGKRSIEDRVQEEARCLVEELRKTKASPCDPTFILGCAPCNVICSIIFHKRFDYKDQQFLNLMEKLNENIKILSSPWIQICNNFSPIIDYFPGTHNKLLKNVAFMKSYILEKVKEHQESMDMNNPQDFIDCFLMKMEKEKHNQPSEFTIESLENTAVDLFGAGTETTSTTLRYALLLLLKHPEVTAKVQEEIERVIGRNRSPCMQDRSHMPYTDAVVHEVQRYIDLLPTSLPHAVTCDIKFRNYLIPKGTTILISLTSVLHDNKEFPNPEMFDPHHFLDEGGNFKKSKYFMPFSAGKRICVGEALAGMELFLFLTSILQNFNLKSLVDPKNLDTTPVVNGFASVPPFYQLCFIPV
Regarding `CN(C)S(=O)(=O)Oc1ccsc1C(=O)Nc1cccc(Cl)c1`, the half-maximal activity concentration (AC50) was 8.91 µM (active). For `CCN1CCN(C(=O)N[C@H](C(=O)N[C@@H]2C(=O)N3C(C(=O)O)=C(CSc4nnnn4C)CS[C@@H]23)c2ccc(O)cc2)C(=O)C1=O`, the AC50 entry was “inactive”. Still for that read-out and setting: next, `O=S(=O)(c1ccccc1)N1CCC2(CCN(c3ncccn3)CC2)CC1`: “inactive”; `O=C(/C=C/c1ccccc1)NC(NC(=S)Nc1ccc(Cl)cc1)C(Cl)(Cl)Cl` (stereo not given): 0.562 µM (active). Same read-out and setting: next, `Clc1ccc(Nc2ncn[nH]2)cc1`: “inactive”. On to `CN(C(=S)NC(=O)c1ccccc1Br)C1CCCCC1`, for which the AC50 result was “inactive”. As for `O=C(O)c1ccccc1OP(=O)(O)O`, the AC50 result was “inactive”.

On to `c1ccc2nc(-c3ccncc3)ccc2c1`, for which the AC50 is 5.01 µM (active). Still for that read-out and setting: next, `CN(c1ccccc1)c1ccc(/C=c2\s/c(=C(/C#N)C(=O)C(C)(C)C)n(Cc3ccco3)c2=O)cc1`: 3.55 µM (active). On the same count and under the same terms, next, `CC(=O)Nc1sc2c(c1CN1CCN(C)CC1)CCCC2`: “inactive”. As for `CCCC/C=C/C(NC(=O)c1ccc(C(F)(F)F)cc1)c1ccccc1` (stereo not given), the concentration at half-maximal activity (AC50) was 2 µM (active). Take `CCOC(=O)c1c(-c2ccccc2)csc1NC(=O)c1cccc(N2C(=O)CCC2=O)c1`: the AC50 is 0.316 µM (active). `CCN(C(=S)Nc1ccccc1F)C1CCCCC1`: the AC50 entry is “inactive”. On the same count and under the same terms, next, `O=C(c1ccc([N+](=O)[O-])cc1)[C@@H](Br)[C@@H](Br)c1ccnc2ccccc12`: 3.16 µM (active). Consider `COc1cccc(OC)c1OCCCCN1CCCC1`, for which the AC50 result is “inactive”. On to `O=c1ccnc(SCc2ccc(Cl)cc2)[nH]1`, for which the activity, negative = inhibition is -29.9% [at 11.4 µM] (inactive). As to `Cc1ccc(-c2nc(-c3nccc4ccccc34)oc2-c2ccccc2)cc1`, the activity, negative = inhibition was -0.601% [at 11.4 µM] (inactive). Consider `COc1ccc2[nH]cc(CCNc3ncnc4ccc(-c5cccc(C#N)c5)cc34)c2c1`, for which the AC50 is 0.0631 µM (active). On the same count and under the same terms, next, `O=C(c1cccc(F)c1)N1CCC2(CC1)CCN(c1cccc(-c3ccccc3)c1)CC2`: “inactive”; `CN(C)[C@@H]1C(=O)C(C(N)=O)=C(O)[C@]2(O)C(=O)C3=C(O)c4c(O)ccc(Cl)c4[C@H](O)[C@H]3C[C@@H]12`: “inactive”. Regarding `COCC(=O)N1CCC2(CCCN(c3ncccn3)C2)CC1`, the AC50 result was “inactive”. Consider `CCOc1ccc(NC(=O)N(C2CCCCC2)C(C)c2ccncc2)cc1` (stereo not given), for which the half-maximal activity concentration (AC50) was 3.55 µM (active). Still for that read-out and setting: next, `CCOC(=O)c1ccc(Cl)c(NC(=O)c2ccc(-c3ccccc3)cc2)c1`: “inactive”; `Cc1cc2nc(CCN(C(=S)NCC(C)C)C3CCCC3)[nH]c2cc1C`: 7.94 µM (active); `N#Cc1cccc(NC(=O)N2CCCC3(CCN(C(=O)c4csnn4)CC3)C2)c1`: “inactive”. The same measure, in the same setting: the same measure for `CC(C)NC[C@@H](O)COc1ccc(CCOCC2CC2)cc1`: “inactive and 631 nM (active)”; for `O=C(O)C1C2C=CC3(CN(Cc4ccccn4)C(=O)C13)O2` (stereo not given): “inactive”. Consider `Cc1cc(C)c(S(=O)(=O)Nc2cccc(C(F)(F)F)c2)c(C)c1`, for which the AC50 result is “inactive”. Still for that read-out and setting: next, `CC(C)CN(CC(C)C)C1=N/C(=C\c2ccco2)C(=O)N1c1ccccc1`: 3.98 µM (active); `Cc1ccc(NC(=O)CCC(=O)NNC(=O)c2cccs2)c(C)c1`: “inactive”.

Consider `Cc1nn(C(C)C(=O)N2CCc3ccccc32)c(C)c1[N+](=O)[O-]` (stereo not given), for which the AC50 is 11.2 µM (active). The same measure, in the same setting: next, `N=C1/C(=C\c2ccc(SCc3ccco3)o2)C(=O)N=C2SC=NN12`: 0.447 µM (active); `Cn1cccc1C(=O)N1CCC2(CCCN(Cc3ccc(C#N)cc3)C2)CC1`: “inactive”; `COc1ccc2c(c1)Cc1sc(NC(=O)c3ccco3)nc1-2`: 10 µM (active).

Consider `CC(=O)OCC1=C(C(=O)O)N2C(=O)[C@@H](NC(=O)CSc3ccncc3)[C@@H]2SC1`, for which the AC50 result is “inactive”. Take `Cc1cc(C)c2cc(C#N)c(NCCOC(=O)c3ccccc3C)nc2c1`: the half-maximal activity concentration (AC50) is 2.51 µM (active). Still for that read-out and setting: the same measure for `CC1(C)Cc2ccccc2C(N/N=C/c2cccc(F)c2)=N1`: 14.1 µM (active). Take `C[C@@H]1OC2C3=C(C(=O)[C@H]4O[C@@H]4[C@H]3O)[C@@H]1[C@H]1[C@H](C)OC=C3[C@H](O)[C@H]4O[C@H]4/C(=N\OCc4ccccc4)[C@@]321`: the activity, negative = inhibition was 13.2% [at 11.4 µM] (inactive). As for `CCOC(=O)c1c(-c2ccc(C)o2)csc1NC(=S)NC(=O)N(C)C`, the AC50 was 10 µM (active). For `O=c1c2ccccc2c(-c2ccccc2)nn1-c1ccc(Cl)c(Cl)c1`, the AC50 was 11.2 µM (active). As for `C[N+](C)(C)c1nc(N)nc2c1ncn2[C@H]1O[C@@H](CO)[C@@H](O)[C@H]1O`, the activity, negative = inhibition is 12.2% [at 11.4 µM] (inactive). On to `CCN1C(=O)[C@H]2[C@H]3[C@H](O)[C@H](O)C/C(=N/OCC[C@H]4C=C[C@H](OC(C)=O)[C@@H](COC(C)=O)O4)[C@@H]3CC[C@@H]2C1=O`, for which the activity, negative = inhibition was -15% [at 11.4 µM] (inactive). For the compound `CCCn1c(N)[n+](CC(=O)c2ccco2)c2ccccc21`, the AC50 entry was “inactive”.

In the case of `CNc1ccnc(-c2ccccc2C(F)(F)F)n1`, the activity, negative = inhibition is 1.23% [at 2.29 µM] (inactive). `CCC(=O)c1ccc(OCC(O)CN2CCCCC2)cc1` (stereo not given): the AC50 entry was “inactive”. On the same count and under the same terms, next, `CC(C)(C)c1cc(/C=C(\C#N)C(N)=S)cc(C(C)(C)C)c1O`: 0.1 µM (active); `CCCC[C@@H]1C[C@H]1C(NC(=O)c1ccccc1)c1ccccc1` (stereo not given in full): 7.94 µM (active).

For `O=C(O)c1cc(C(=O)C(=O)c2cc(C(=O)O)c(O)c3ccccc23)c2ccccc2c1O`, the AC50 was 0.316 µM (active). On to `c1cc(NNc2cccc(-c3nn[nH]n3)c2)cc(-c2nn[nH]n2)c1`, for which the activity, negative = inhibition was -4.17% [at 11.4 µM] (inactive). In the case of `COc1ccc(-c2nc(N)c3ncn([C@H]4O[C@@H](CO)[C@@H](O)[C@@H]4O)c3n2)cc1`, the activity, negative = inhibition is 8.82% [at 11.4 µM] (inactive). As to `CC1=CC(=O)C=CC1(C)C(Cl)(Cl)Cl` (stereo not given), the AC50 entry was “inactive”. The same measure, in the same setting: the same measure for `Cc1cc(C)n2nc(-c3sccc3-n3cccc3)cc2n1`: “inactive”.

As for `COc1ccc(-n2c(=O)c(-c3cccc(C#N)c3)nc3cnc(N4CCNCC4)nc32)cc1`, the AC50 entry is “inactive”.

Consider `O=C(c1cccc(F)c1)N1CCC2(CC1)CN(c1ccncc1)C2`, for which the AC50 is 5.01 µM (active).

Regarding `CC(C)Oc1ccc(C(=O)Nc2ccc(NC(=O)c3ccco3)c(Cl)c2)cc1`, the AC50 is 14.1 µM (active).

For the compound `CC(=O)c1cc(NC(=O)c2ccccc2)c(=O)oc1/C=C/N(C)C`, the AC50 entry is “inactive”.

Consider `Cc1ccc(Cn2nc(C)c(NC(=O)c3cc(-c4ccco4)on3)c2C)cc1`, for which the AC50 is 12.6 µM (active). For `O=C1NCC2=C1C(c1ccc(Br)cc1)Nc1ccccc1N2` (stereo not given), the concentration at half-maximal activity (AC50) was 8.91 µM (active).

For the compound `CCOC(=O)C1=C(O)/C(=C\c2ccc(OC)c(OC)c2)N=C1C`, the AC50 entry is “inactive”.

`COc1ccc(-c2ccc(N)[n+](CCCC(=O)O)n2)cc1`: the AC50 result was “inactive”. Same read-out and setting: the same measure for `N#CCCn1c(=O)cnc2cnc(Oc3ccccc3)nc21`: “inactive”. With `O=[N+]([O-])c1cccc(-c2nc(-c3cccs3)c(-c3cccs3)[nH]2)c1`, the AC50 is 1.58 µM (active). Still for that read-out and setting: next, `Cn1c(=O)cc(SCC(=O)NCCCN2CCOCC2)c2ccc(Cl)cc21`: “inactive”. Consider `O=C(NCCCN1CCN(c2ccccc2F)CC1)C1CCC(=O)N1C1CCCCC1` (stereo not given), for which the AC50 result is “inactive”.

Consider `O=C(O)C[C@@H]1CCCc2ccccc2[C@H]1O`, for which the AC50 entry is “inactive”. With `CC1CCC2(CC1)N=C(N)Nc1nc3ccccc3n12` (stereo not given), the AC50 entry was “inactive”. In the case of `Cn1c2c(c(=O)n(C)c1=O)CN(CCN1CCNCC1)CN2`, the AC50 result was “inactive”.

Regarding `CN(C)c1ccc(N=Nc2cccc3ccoc23)cc1`, the activity, negative = inhibition is 18.2% [at 11.4 µM] (inactive). For `O=c1nc(N2CCCCCC2)nc(N2CCCCCC2)[nH]1`, the AC50 result was “inactive”. For `CO[C@@H]1COC(=O)CCC[C@@H](C)[C@H](OC)COC(=O)[C@H](Cc2ccccc2)NC(=O)C/C=C\[C@H]1C`, the activity, negative = inhibition was -2.4% [at 11.4 µM] (inactive).

For `O=C(O)c1nnsc1-c1csnn1`, the activity, negative = inhibition is -13.9% [at 11.4 µM] (inactive). Same read-out and setting: the same measure for `CCN1C(=O)[C@H]2[C@H]3[C@H](O)[C@H](O)C/C(=N/NC(=O)OCc4ccccc4)[C@H]3CC[C@@H]2C1=O`: -10.2% [at 11.4 µM] (inactive); for `Cc1noc(C)c1-c1nccc(N2CCN(C)CC2)n1`: 14.4% [at 2.29 µM] (inactive). As for `C[C@H](Oc1ccccc1)C(=O)N[C@@H]1C(=O)N2[C@@H]1SC(C)(C)[C@@H]2C(=O)O`, the activity, negative = inhibition was -13.8% [at 25.6 µM] (inactive). `Cc1noc(C)c1-c1cc(Nc2ccccc2)ncn1`: the activity, negative = inhibition is -12.1% [at 2.29 µM] (inactive). For `CCCC[C@@H]1CN2[C@H](c3ccc(Br)cc3)[C@@H](C)CC[C@H]2C(=O)O1`, the activity, negative = inhibition was -13.2% [at 11.4 µM] (inactive). On to `CCOC(=O)N/N=C1/C[C@@H](O)[C@@H](O)[C@@H]2[C@@H]3C(=O)N(CC)C(=O)[C@H]3CC[C@@H]12`, for which the activity, negative = inhibition is 9.77% [at 11.4 µM] (inactive). In the case of `CCCC[C@@H]1C[C@H]1C(NC(=O)c1ccco1)c1ccc(-c2ccccc2)cc1` (stereo not given in full), the AC50 is 3.16 µM (active).

Take `N[C@H](C(=O)O)c1cc(O)cc(O)c1`: the AC50 result is “inactive”. On the same count and under the same terms, the same measure for `CCC[C@H]1C(=O)N2C(N(C)C)=Nc3ccc(C)cc3N2C1=O`: “inactive”.

For the compound `COCCCCC(=NOCCN)c1ccc(C(F)(F)F)cc1`, the AC50 is 3.98 µM (active). Same read-out and setting: the same measure for `COc1ccc(-n2c(=O)c(C)nc3cnc(N(C)C)nc32)cc1`: “inactive”; for `CC1(C(=O)CSc2nc3ccccc3s2)CCC(=O)O1` (stereo not given): “inactive”.

Take `Cc1n[nH]c(=S)n1/N=C/c1ccccc1OCc1ccc(Cl)cc1`: the AC50 entry was “inactive”. Regarding `O=Nc1c(O)n(Cc2ccc(Cl)c(Cl)c2)c2ccccc12`, the AC50 is 5.62 µM (active). The same measure, in the same setting: next, `CCCSc1nc(C)cc(C)c1C(N)=O`: “inactive”. As for `CCS(=O)(=O)N1CCC(C(=O)NCc2ccco2)CC1`, the AC50 entry was “inactive”. As to `CCCNC(=O)OC[C@@H]1O[C@H](c2ccccc2)C=C[C@@H]1Oc1ccc(OC)cc1`, the activity, negative = inhibition was -29.7% [at 11.4 µM] (inactive). For `Cc1cc(C2(c3cc(C)c(O)c(C(=O)O)c3)OS(=O)(=O)c3ccccc32)cc(C(=O)O)c1O`, the activity, negative = inhibition is 14.9% [at 11.4 µM] (inactive). In the case of `O=C(NCc1cccnc1)[C@@H]1[C@@H](C(=O)O)[C@H]2CC[C@@H]1O2`, the activity, negative = inhibition was -5.99% [at 11.4 µM] (inactive).
